Bioassay records as filed in PubChem BioAssay.
An excerpt weighted towards active compounds, which were near 3.1% of everything screened.
PMP22 txn prim = modulates PMP22 transcription in S16 Schwann cells; S16 Pmp22-F2sN Schwann cells, FLuc/NLuc coincidence luminescence, 24 h; Potency, µM (titrated, usually from 57.5 µM), for inactives: at the highest dose activity change, negative = inhibition, usual class: inhibitors; 43,000 compounds, 2% hits; active = clear falling dose curves in both reporters; inconclusive = both reporters move, but less clearly or upward; inactive = either reporter flat; the % is the NLuc reporter signal
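Schwann cells carrying the coincidence reporter were exposed to library compounds for 24 h at 37C, then lysed and read for FLuc and, after quenching, NLuc luminescence on a CCD imager.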
p53null 32C kill = kills p53 null cells at the permissive temperature; H1299-neo p53 null cells, ATP luminescence, 24 h, 32C; Potency, µM (titrated, usually from 46.1 µM), for the others: top-dose activity change, negative = cytotoxicity, most hits filed as cytotoxic; 55,000 compounds, 0.62% hits; AID 903;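 also: 0% = DMSO only and -100% = full killing by 100 µM tamoxifen; nearly all actives have a fitted effect of over 55% in size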
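We seeded p53-null H1299-neo cells, incubated them overnight at 37C, and added compounds across a range up to 46 uM. After 24 hours at 32C, ATP reagent was applied for 20 min at room temperature and luminescence recorded.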
p53null 39C tox = p53 null cell cytotoxicity, nonpermissive temperature | AID 904 | H1299 p53-null (neo) cells, 39C, ATPlite viability, 24 h | 55,000 compounds, 0.97% hits | Potency, µM (top dose mostly 46.1 µM), inactives show at the top dose activity, negative = cell killing, actives largely listed as cytotoxic;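 also: 0% = DMSO only and -100% = full killing by 100 µM tamoxifen; nearly all actives have a fitted effect of over 50% in size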
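Concentration-response (up to 46 uM) was run for 24 h at the nonpermissive 39C on H1299-p53A138V or H1299-neo cells. ATP content was measured with ATPlite luminescence. AC50 values were Hill-modeled after normalizing between DMSO and 100 uM tamoxifen killing.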
S16 viability = toxic to S16 Pmp22-F2sN Schwann cells. 43,000 compounds, 0.48% hits. S16 Pmp22-F2sN Schwann cells viability, CellTiter-Glo, 24 h. Potency, µM (series often up to 57.5 µM), inactives show top-dose activity change, negative = cytotoxicity, hits mostly cytotoxic; also: nearly all actives have a fitted effect of over 65% in size
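Used to flag compounds lowering reporter output through toxicity, this quantitative HTS measures ATP-based CellTiter-Glo luminescence in S16 Pmp22-F2sN Schwann cells after 24 h compound exposure at 37C.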
mTORC1 inh = mTORC1 pathway inhibition measured by phospho-rpS6. 44,000 compounds, 0.78% hits. Tsc2-/- p53-/- MEF, phospho-rpS6 immunofluorescence/PI, 24 h. Potency, µM (titrated, usually from 38.3 µM), inactives show at the top dose activity change, negative = inhibition, hits mostly inhibitors;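 also: plate controls were DMSO for no effect and rapamycin for full effect; nearly all actives have a fitted effect of over 50% in size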
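Read-out: phospho-S6 Alexa-488 intensity over PI intensity per well, scored as % active cells using thresholds from rapamycin (7.5 nM) and DMSO controls. Tsc2-/-, p53-/- MEFs exposed to compound for 24 h; PI cell count recorded as viability.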
SKOV3 invasion = blocks SKOV3ip1 adhesion and invasion in omental model | 46,000 compounds, 0.1% hits | AID 1963576 | Potency, µM (series often up to 45.8 µM), inactives show at the highest dose activity change, negative = inhibition, actives largely listed as inhibitors | SKOV3ip1-GFP adhesion/invasion on 3D omental model, fluorescence;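 also: plate controls were DMSO wells for no effect and tomatine positive control wells for full effect; nearly all actives have a fitted effect of over 65% in size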
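A 3D layer of primary human omental fibroblasts, mesothelial cells, fibronectin and collagen I, grown 48 hr, received SKOV3ip1-GFP cells in serum-free medium plus compounds at 0.36-46 umol/L. After 2 hr RT and 16 hr 37 C, fixed adherent GFP cells were counted; normalized to DMSO and tomatine.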
An asterisk follows results filed as active; i = inactive; ? = inconclusive; . = not tested or not shown. Unless noted, calls follow the shape of the dose curve; as a rule, active = well fitted curve in the direction sought with a large enough effect; inconclusive = small, poorly fitted or top-dose-only effect, or another doubt; inactive = no such curve, though single readings can be large; an effect the other way counts as inactive or inconclusive. Unless noted, % is scaled to controls: 0 for no effect and ±100 for the full control effect; potency is read from the fitted curve at half-maximal effect.

SMILES	PMP22 txn prim	p53null 32C kill	p53null 39C tox	S16 viability	mTORC1 inh	SKOV3 invasion
CCN1CCN(CCCNC(=O)c2cc3c(s2)-c2c(C)cccc2OC3)CC1	?	-7%	?	25µM*	?	-5%
COc1cccc(NC(=O)CSc2nc3c([nH]c4ccccc43)c(=O)n2-c2cc(C)cc(C)c2)c1	52%	8%	13%	-2%	-6%	-4%
Cc1cc(CS(=O)(=O)c2ccccc2)cc(OCc2ccc(CN3CCC[C@H]3CO)cc2)c1	.	.	.	.	.	29%
Cc1cccc(OC(=O)c2cc(-c3ccc4c(c3)OCCO4)on2)c1C	-14%	16µM*	32µM*	3%	3%	i
CCCN(CCC)CC(O)Cn1cc(/C=C/C(=O)c2ccc(OC)cc2)c2ccccc21 (configuration not stated)	?	?	?	?	15µM*	?
CCCCC(CC)CNC(=O)c1ccc(Cn2c(=O)[nH]c3cc(OC)c(OC)cc3c2=O)cc1 (configuration not stated)	?	-11%	13µM*	-14%	?	-1%
COCc1nn2cc(-c3ccc(C)cc3)nc2s1	?	10µM*	10µM*	-9%	-11%	7%
Cc1ccc(NC(=O)CSc2nc(-c3ccc(F)cc3)nc3c2Cc2c(CO)cnc(C)c2O3)cc1C	9%	-7%	?	0%	-1%	13%
COc1ccc(Nc2c3c(nc4ccc(NC(=O)/C=C/c5cccc(OC)c5OC)cc24)CCCC3)cc1OC	?	10µM*	3.2µM*	?	3.7µM*	5µM*
CCN1CCC(N(Cc2ccc(F)cc2)C(=O)Nc2ccc(C)c(F)c2)CC1	17%	-14%	?	8%	16µM*	-19%
CC1=C(C(=O)Nc2cc3cn[nH]c3cc2F)C(c2ccc(Cl)cc2F)N=C(c2ccnc(Cl)c2)N1 (configuration not stated)	.	.	.	.	.	17%
CN1CCCN(C(=O)c2cccc(-c3ccc(C=C4C(=O)Nc5ccc(Cl)cc54)o3)c2)CC1	.	.	.	.	.	18%
CCCCCCCCc1ccc(CCC(N)(CO)CO)cc1	.	.	.	.	.	-22%
Cc1cnc(Nc2ccc(N3CCN(C)CC3)cc2)nc1Nc1cccc(S(=O)(=O)NC(C)(C)C)c1	.	.	.	.	.	-29%
CC1(C)SCCN(S(=O)(=O)c2ccc(OCC#CCO)cc2)[C@@H]1C(=O)NO	.	.	.	.	.	-6%
O=C(/C(C=Nc1ccc(F)cc1)=C(/O)c1ccco1)C(F)(F)F	.	7.9µM*	?	.	.	.
COc1cc2nc(SCC(=O)Nc3cccc(C)c3)n3nc(CCn4c(C)nc5ccccc54)nc3c2cc1OC	?	3%	-15%	?	-21%	3%
CCOc1ccc(-c2nonc2NC(=O)c2oc3cc(Br)ccc3c2C)cc1	9.5µM*	?	?	?	-12%	-22%
Cc1ccc(CCNC(=O)c2c(C)oc3ncn(CC(C)C)c(=O)c23)cc1	?	9%	3%	-5%	-8%	-11%
CCCCN(CC)CCCNC(=O)C1CCN(c2nc3ccc(CC)cc3s2)CC1	?	?	13µM*	?	7.4µM*	?
CCN(CC)CCCNC(=O)c1ccc(Cn2c(SCc3ccccc3)nc3cccnc32)cc1	-17%	?	?	?	-7%	-4%
CS(=O)(=O)c1oc(-c2ccc(F)cc2)nc1S(=O)(=O)c1ccc(Cl)cc1	4.5µM*	?	?	5.6µM*	?	i
COc1cccc(Nc2sc(C(=O)c3ccc(Cl)cc3)c(N)c2C(=O)NCc2ccc(C)cc2)c1	8.9µM*	-13%	10%	?	?	-3%
CSc1ccc(CCNC(=O)CCCn2c(=O)c3cccn3c3ccccc32)cc1	-11%	59%	13µM*	6%	?	i
O=C(CC1(O)C(=O)N(CCc2ccccc2)c2ccc(Br)cc21)c1ccccc1O (configuration not stated)	?	9%	?	?	18µM*	-8%
SMILES	PMP22 txn prim	p53null 32C kill	p53null 39C tox	S16 viability	mTORC1 inh	SKOV3 invasion
Cc1cc(OCCCS(C)(=O)=O)cc(C)c1-c1cccc(COc2ccc3c(c2)OC[C@H]3CC(=O)O)c1	.	.	.	.	.	-9%
O=C(O)c1cc(-c2ccc(C(F)(F)F)cc2)nc2n[nH]c(-c3ccccc3)c12	11%	?	16µM*	19%	0%	-12%
Cc1cc(OCCCn2c(CCNC(=O)C3CCCCC3)nc3ccccc32)ccc1Cl	?	?	25µM*	?	1%	?
Cc1cc(Nc2cccc(Cl)c2)nc2ccc(NC(=O)Cc3cccc(C(F)(F)F)c3)cc12	?	-5%	?	-27%	0%	?
CCc1c(C)sc2c1CCN(Cc1ccc(F)cc1)C2c1ccccc1 (configuration not stated)	?	28%	?	8.9µM*	0%	-1%
Cc1ccc(Cl)cc1N1CCN(CCNC(=O)Nc2ccc(Cl)cc2)CC1	?	?	20µM*	?	-29%	?
O=C1CC(c2ccc(Cl)cc2)c2cc3c(cc2N1)OCCO3 (configuration not stated)	?	27%	14%	-7%	-3%	i
CCC(C)Cn1c(/C=C/c2ccccc2)nc2ccccc21 (configuration not stated)	?	?	10µM*	-21%	-22%	-4%
Cc1ccc(C)c(NS(=O)(=O)c2cc3c4c(c2)C(C)C(=O)N4CCC3)c1 (configuration not stated)	13%	-9%	?	-16%	0%	i
C[C@@H]1C(=O)O[C@H]2CC34[C@H]5C[C@@H](C(C)(C)C)C36[C@H](OC(=O)[C@@H]6O)O[C@@]4(C(=O)O5)[C@]21O (some centres not stated)	.	.	.	.	.	8%
COc1ccc(CNc2ncnc3c2cnn3-c2ccc(C)c(C)c2)cc1	?	0%	15%	2%	0%	i
CCN(CC)CCn1c(=N)n(CC(O)COc2ccccc2C)c2ccccc21 (configuration not stated)	?	-2%	18µM*	28µM*	12µM*	?
O=C(O)CCCCCC(=O)NN=C1CCCC1	.	.	.	.	.	-8%
Cc1nc(-c2ccc(S(=O)(=O)Nc3ccc(C)c(N(C)C)c3)cc2)co1	?	16%	0%	-15%	-7%	8%
Cc1ccc2c(c1)C(=O)C(=O)N2Cc1ccc(OC(C)C)cc1	2.3µM*	57%	15%	?	?	-7%
COc1ccc(Cl)cc1S(=O)(=O)NCc1ccc2c(c1)CCN2C(=O)c1cccc(C)c1	11µM*	10%	?	14µM*	?	-9%
Cc1ccc(C)n1-c1ccccc1N	.	13µM*	?	.	.	.
